Compound activity: PubChem BioAssay, National Center for Advancing Translational Sciences (NCATS)
A selection: hits, their analogues and other compounds. The true share with any hit is near 21%.
Cycloheximide cs: counter-screen for Shiga toxin inhibitors: cycloheximide protein synthesis inhibition; max response, %; hit rate 12% among 300,000; cell reporter, cycloheximide protein synthesis inhibition counterscreen; in the data active = max response mostly above about 13%, no sharp cut-off; inactive = mostly below about 14%; note: read at 38.3 µM for the half of the compounds with a filed dose; 0% is about no effect
Pf growth 48h: inhibits P. falciparum growth in the first generation, 48 h. P. falciparum luciferase growth in erythrocytes, 48 h. Potency, µM (doses to about 28.7 µM), for the others: at the top dose activity change, negative = inhibition, actives largely listed as inhibitors. hit rate 5.9% among 310,000. AID 504832; note: potency is the fitted concentration of half-maximal effect; % is set by controls: 0 for no effect and ±100 for the full control effect
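Firefly luciferase activity from engineered P. falciparum reports growth; inhibitors lower the luminescent signal. Cultures contained 2% hematocrit erythrocytes at 0.1% final parasitemia.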
Pf growth 96h: P. falciparum growth inhibition at 96 hour, primary screen for plastid delayed-death inhibitors; P. falciparum luciferase reporter growth, 96 h; Potency, µM (series often up to 28.7 µM), inactives show top-dose activity change, negative = inhibition, actives largely listed as inhibitors; hit rate 6.9% among 320,000; AID 504834; note: potency is the fitted concentration of half-maximal effect; % is set by controls: 0 for no effect and ±100 for the full control effect
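Plates of compound plus infected erythrocytes (2% hematocrit, 0.05% parasitemia final) incubate 96 hours, 37 C, 5% CO2. Detection reagent added; reduced luminescence from the parasites' luciferase reporter flags inhibition.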
Shiga toxin inh: inhibitors of Shiga toxin in Vero cells | hit rate 9.2% among 290,000 | inhibition, % at 38.7 µM | Vero cells, Shiga toxin protein synthesis inhibition reporter | AID 2315; in the data active = inhibition mostly above about 28%, no sharp cut-off; inactive = mostly below about 43%; note: 0% is about no effect
NS1 function inh: influenza NS1 inhibition | Potency, µM (doses to about 46.1 µM), for inactives: at the highest dose activity, positive = more growth | hit rate 0.4% among 270,000 | AID 2326; calls by dose curve; note: potency is the fitted concentration of half-maximal effect; actives are rising curves; nearly all actives have a fitted effect of over 50% in size
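OD600 was taken as the measure of yeast growth restored by compound in an NS1-expressing S. cerevisiae strain. Cells had been washed out of glucose medium and diluted 1:100 into galactose -URA medium, pH 6.0.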
An asterisk follows results filed as active; i = inactive; ? = inconclusive; . = not tested or not shown; + = active, no number; [ ] = remark or other dose. Unless noted, calls come from the whole dose curve; as a rule, active = well fitted inhibition curve with a large enough effect; inconclusive = small, poorly fitted or top-dose-only effect, or another doubt; inactive = no such curve, though single readings can be large or run the other way.

SMILES	Cycloheximide cs	Pf growth 48h	Pf growth 96h	Shiga toxin inh	NS1 function inh
CC(=O)Nc1cccc(CNCc2cccc(NC(C)=O)c2)c1	-4	-4%	-24%	-6	.
Cc1ccc(SC[C@H](c2ccccc2)N2CCN(CC(C)C)CCC2=O)cc1	19	?	?	11	7%
Cc1nc(-c2ccc(-c3ccon3)s2)no1	21*	122%	34%	53*	-7%
O=C(Nc1ccc(N2CCCC2)cc1)c1cccc(-c2cc3ccccc3oc2=O)c1	8	9%	0.41µM*	14	?
O=C(CS(=O)(=O)c1ccc(Cl)cc1)NCc1ccccc1	8	20%	?	6	-6%
Cc1ccc(OCC(=O)NCCC2=CCCCC2)cc1	18	-1%	?	-52	-28%
Nc1cccc2c1C(=O)N(CCOc1ccc(F)cc1)C2=O	54*	11%	56%	140*	-5%
c1ccc(Cn2c(NCc3ccccn3)nc3ccccc32)cc1	-2	-1%	?	3	.
Cc1nc2ccc(S(=O)(=O)NC(C(=O)N3CCC(C)CC3)C(C)C)cc2s1 (stereo not given)	-5	.	-10%	2	-9%
NS(=O)(=O)c1cccc(NC(=O)COC(=O)CCc2ccccc2)c1	10	-22%	-6%	15	6%
Cc1cccc(NC(=O)c2cccc(NC(=O)c3ccccc3)c2)n1	-3	0%	13µM*	8	-36%
CCOc1ccc(C(=O)N2CCCC(c3nc(-c4cccs4)no3)C2)cc1 (stereo not given)	28*	31%	15%	33*	-34%
CSc1nsc(/C=C/Nc2cccc(Cl)c2)c1C#N	1	?	?	30	15%
COc1cccc(C(=O)Nc2ccc3nc(N4CCOCC4)cc(C)c3c2)c1	-2	15µM*	0.47µM*	9	-91%
O=S(=O)(c1cccc(-c2csc(N/N=C/c3ccco3)n2)c1)N1CCOCC1	-2	0%	0%	26	5%
CCOc1cc(N2CCOCC2)c(OCC)cc1NC(C)C(=O)N1CCC(C)CC1 (stereo not given)	-2	10µM*	?	-7	-2%
COc1ccccc1NC(=O)c1ccc(NC(=O)CN2C(=O)CN(C)C2=O)cc1	-6	-23%	?	7	1%
CCC(=O)N1CCc2cc(Br)cc(S(=O)(=O)C3(C(=O)OC)CC3)c21	-3	4.1µM*	?	-8	-42%
CCOc1cc(C2C(C(=O)OCC(C)C)=C(C)N=C3SCCC(=O)N32)ccc1OC(C)=O (stereo not given)	-2	23%	?	-4	-33%
CC(=O)Nc1ccc(C(=O)n2cnc3cc(C)c(C)cc32)cc1	12	.	23%	-17	-10%
CCc1cc(C(=O)N(C)CC(=O)N(CC(C)C)c2c(N)n(CC(C)C)c(=O)[nH]c2=O)sc1C	-3	-13%	?	-11	5%
Cc1cc(C)c(S(=O)(=O)n2c([N+](=O)[O-])cnc2C)c(C)c1	4	18%	-3%	15	-1%
Cc1ccc(C)n1-n1cnc2sc3c(c2c1=O)CCCCC3	2	.	?	-7	-1%
CCN(CC)C(=O)CC(c1ccc(F)cc1)c1ccco1 (stereo not given)	-1	?	-24%	-10	20%
O=C(NC(CSCc1ccccc1)C(=O)N/N=C/c1ccc(O)cc1O)c1ccc([N+](=O)[O-])cc1 (stereo not given)	14	?	.	46	3%
SMILES	Cycloheximide cs	Pf growth 48h	Pf growth 96h	Shiga toxin inh	NS1 function inh
C/C(CC(=O)Nc1ccc(N(C)C)cc1)=N\NC(=O)c1cnccn1	23*	?	34%	63*	27%
CC(C)c1ccc(S(=O)(=O)N2CCN(C(=O)CCNC(=O)Nc3ccccc3)CC2)cc1	.	12µM*	?	.	.
CCCC[C@@H](NC(=O)[C@@H](Cc1cn(C(=O)OC)c2ccccc12)NC(=O)[C@H](CC(C)(C)C)NC(=O)N1[C@H](C)CCC[C@@H]1C)C(=O)O	5	.	.	-7	.
c1ccc(N=P(c2nc3ccccc3o2)(N2CCOCC2)N2CCOCC2)cc1	23*	41%	24%	33*	-9%
CC(C)(C)c1ccc(C(=O)NC(=S)NCc2cccnc2)cc1	45*	23%	-17%	+	-65%
NCCS(=O)(=O)NC1CCCCC1	1	33%	3%	25	10%
COC(=O)C1=C[C@@H](C(=O)OC)[C@@H]2C3=C(C(=O)[C@@]2(CC(C)C)NC(=O)c2ccccc2)[C@H](C)n2c(=O)n(-c4ccccc4)c(=O)n2[C@@H]3C1	-5	.	.	0	.
COc1ccc(N/C=C2/CCCCC2=O)cc1	78*	47%	?	129*	?
CN(C)CCNC(=O)Nc1ccc(F)cc1F	-4	-4%	?	11	5%
c1ccc(CNc2ncnc3c2ncn3C2CCCCO2)cc1 (stereo not given)	32*	.	-9%	52	-4%
NCC(c1ccco1)c1c[nH]c2ccccc12 (stereo not given)	-3	?	34%	-5	29%
O=C(Nc1nnc(-c2ccccc2)s1)c1ccc(F)cc1	9	93%	-7%	34	.
COc1ccccc1Cn1[nH]nnc1=S	-2	82%	9%	-9	5%
COCCNC(=O)C(=O)NCCN1CCNCC1	-1	20%	1%	-3	8%
O=C(CCc1ccccc1)N/N=C/c1cccc(O)c1	15*	-3%	-3%	6	-3%
Cc1nn(CC(=O)N(C)C)c(C)c1S(=O)(=O)N1CCOCC1	.	-2%	-14%	.	.
CN(c1ccc(C(=O)NCc2ccncc2)cc1)S(=O)(=O)c1ccc(Cl)cc1	-1	23%	0%	-9	0%
CCCCn1c(N)c(N(CC(C)C)C(=O)c2c(CC)noc2C)c(=O)[nH]c1=O	.	11%	7%	.	.
Brc1cccc(/C=N/Nc2nn[nH]n2)c1	-3	49%	62%	-9	5%
CCOc1ccccc1N(CC(=O)Nc1ccccc1C(=O)N1CCOCC1)S(C)(=O)=O	-1	3%	10µM*	21	7%
CCOc1ccc(CCNC(=O)COC(=O)c2nn(C)c(=O)c3ccccc23)cc1OCC	.	2.9µM*	41%	.	.
Cn1c(=O)c(C(=O)COC(=O)c2cc(-c3ccco3)nc3ccccc23)c(N)n(Cc2ccccc2)c1=O	-1	5.2µM*	6.6µM*	29	8.9µM*
Cc1ccccc1OCCC(=O)Nc1ccc(N2CCOCC2)cc1N1CCOCC1	.	?	-7%	.	.
COC(=O)c1ccc(CSc2ccc3nnc(-c4ccc(F)cc4)n3n2)o1	-6	?	?	-9	.
N#C/C(=C\c1ccccn1)c1nc2ccccc2s1	35*	26%	?	57*	5%
SMILES	Cycloheximide cs	Pf growth 48h	Pf growth 96h	Shiga toxin inh	NS1 function inh
Cc1ccc(Nc2ccc(C(=O)O)cc2[N+](=O)[O-])cc1	6	.	9.3µM*	6	-93%
COc1ccc(C2C(CC(=O)O)=C(O)C(=O)N2c2ccccc2)cc1 (stereo not given)	28*	14%	?	38*	?
Cc1ccc(NC(=O)/C=C/c2ccc([N+](=O)[O-])s2)c(C)c1	22*	10µM*	3.3µM*	+	-7%
CCOC(=O)C(C(=O)Nc1ccccn1)C1CCCCC1 (stereo not given)	-2	6%	9.3µM*	12	-18%
CN1C(=O)C(O)(CC(=O)/C=C/C=C/c2ccccc2)c2ccccc21 (stereo not given)	12	41%	?	-18	1%
Cc1ccnc(NC(=O)Nc2ccc3c(c2)OCO3)c1	27*	i	23%	74*	.
